# Results filed as inconclusive are left out. A number with no mark means an inactive call. The call rests on the fitted dose curve; in most records, active means well fitted inhibition curve with a large enough effect; inconclusive means small, poorly fitted or top-dose-only effect; inactive means flat fitted curve, though single readings scatter.
# Target: Calcium and integrin-binding protein 1 (Homo sapiens) (UniProt Q99828)
# Test: Primary qHTS for Identification of Calcium Integrin Binding Protein 1 (CIB1) Competitor (AID 1508620);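 further: GST tagged CIB1 binding a fluorescein labelled alphaIIb integrin peptide tracer; top concentration of the series differs between compounds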
# Conditions: CIB1-GST / FITC-alphaIIb peptide fluorescence polarization; series mostly up to 114 µM; activity change, negative = inhibition: at the top concentration
# Summary of the method: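 Fluorescence polarization competition: CIB1-GST (1 uM final) preincubated with compound 15 min at room temperature, then FITC-labeled alphaIIb peptide (100 nM final) added for another 15 min. Polarization read at Ex 480/Em 540.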
# On the % scale 0 is the no-effect control and ±100 the full control effect.
# Sequence of Calcium and integrin-binding protein 1 (Homo sapiens) (Q99828 whole entry, looked up): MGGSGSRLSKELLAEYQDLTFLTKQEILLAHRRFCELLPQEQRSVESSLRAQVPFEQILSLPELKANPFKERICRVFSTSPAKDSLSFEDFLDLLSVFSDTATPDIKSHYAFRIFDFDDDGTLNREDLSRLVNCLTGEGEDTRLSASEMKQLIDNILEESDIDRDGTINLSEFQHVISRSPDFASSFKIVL
row,SMILES,"activity change, negative = inhibition"
1,CC1(C)SC2C(NC(=O)[C@H](C(=O)O)c3ccsc3)C(=O)N2C1C(=O)O (some centres undefined),-4.23%
2,Cc1cc(C)c(-c2csc(NC(=O)c3ccccc3)n2)c(C)c1,-1.68%
3,COc1cc(N2CCN(C(C)=O)CC2)ccc1Nc1ncc(Cl)c(Nc2ccc(N3CCN(C(C)=O)CC3)cc2OC)n1,-4.45%
4,CN(CC(=O)N(Cc1ccc(C2CCCCC2)cc1)c1ccc(C(=O)O)cc1)S(=O)(=O)c1c(F)c(F)c(F)c(F)c1F,7.18%
5,CO[C@@H]1[C@@H](O[C@H]2O[C@@H](C)[C@H](O[C@@H]3C[C@](C)(O)[C@H](O)[C@@H](C)O3)[C@@H](N(C)C)[C@@H]2O)[C@@H](CC=O)C[C@@H](C)[C@@H](O[C@H]2CC[C@H](N(C)C)[C@H](C)O2)/C=C/C=C/C[C@@H](C)OC(=O)C[C@H]1O,-4.02%
6,CC1OC2O[C@H]3[C@@H](OCC(O)[C@H]3O)OC(=O)C34CCC(C)(C)CC3C3=CCC5C6(C)CC(O)C(OC7OC(CO)C(O)C(O)C7O[C@@H]7OC[C@H](OC(=O)CC(C)(O)CC(=O)OC1C(OC1OCC(O)C(O)C1O)C2O)[C@@H](O)[C@H]7O)C(C)(CO)C6CCC5(C)C3(C)CC4 (some centres undefined),-10.2% [at 57.7 µM]
7,COCCNCc1ccc(-c2cc3nccc(Oc4ccc(NC(=S)NC(=O)Cc5ccc(F)cc5)cc4F)c3s2)nc1,40.6%
8,Cc1cc(CS(=O)(=O)c2ccccc2)cc(OCc2ccc(CN3CCC[C@@H]3CO)cc2)c1,-2.77%
9,Cc1ccn(-c2cc(Cl)ccc2[C@@H](Oc2cc(-c3ccc(C[C@H](N)C(=O)O)cc3)nc(N)n2)C(F)(F)F)n1,25%

# Source: PubChem BioAssay (NCATS)
